For 23 molecules, outcome and AC50 results are on record in PubChem BioAssay (EPA / NIEHS).

Calls of active or inactive are those of the source. Rule for the calls: active = hit-call score of the fitted dose curve at least 0.9, where 1 is the maximum; inactive = score below 0.9.

For experiment [1], the target named is Nuclear respiratory factor 1 (Homo sapiens) (UniProt Q16656). Briefly: ATG_NRF1_CIS: Attagene CIS-FACTORIAL HepG2 Assay for human Nuclear Respiratory Factor 1 (NRF1) Orphan Gene (AID 2282987). The conditions noted are these: HepG2 NRF1 cis-element reporter, Attagene multiplex; actives raise or lower the signal. In short, it runs like this:
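Using DMSO as baseline, gain- or loss-of-signal was fitted for reporter mRNA levels in HepG2 cells transiently transfected with cis-regulated reporter units. Samples were taken 24 h after dosing and read by RT-PCR with capillary electrophoresis.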

Experiment [2] in a line: ATG_NFI_CIS: Attagene CIS-FACTORIAL HepG2 Assay for human Nuclear Factor I (NFI) (AID 2282989). The conditions noted are these: HepG2 cis-regulatory reporter, NFI response element transcription; actives raise or lower the signal. In a few lines: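 Read-out: reporter mRNA via RT-PCR plus capillary electrophoresis with fluorescence detection. Transiently transfected HepG2 (endogenous TF activity on cis promoters), 24 h compound exposure; gain or loss of signal fitted against DMSO.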

The target in experiment [3] is Myc proto-oncogene protein (Homo sapiens) (UniProt P01106). Briefly: ATG_Myc_CIS: Attagene CIS-FACTORIAL HepG2 Assay for human Myelocytomatosis (Myc) Proto-Oncogene Transcription Factor (AID 2282990). The conditions noted are these: HepG2, Attagene cis-reporter transcription factor activity; actives raise or lower the signal. In short, it runs like this:
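Cells of the HepG2 human liver line bear multiple cis-driven reporter transcription units. Reporter mRNA after 24 h exposure is reverse-transcribed, amplified, labelled and resolved by capillary electrophoresis, with gain- or loss-of-signal fitting relative to DMSO.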

The nature of experiment [4]: ATG_NRF2_ARE_CIS: Attagene CIS-FACTORIAL HepG2 Assay for human Nuclear Factor Erythroid 2 Related Factor 2 (NFR2) response to Antioxidant Response Elements (ARE) (AID 2282992).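 For AC50: reporter mRNA level measured by RT-PCR and capillary electrophoresis fluorescence.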 The conditions noted are these: HepG2 Attagene ARE/NRF2 reporter, transcription factor activity; actives raise or lower the signal. In short, it runs like this: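 HepG2 cells transiently transfected with multiplexed cis-element reporter constructs, 24 h after chemical dosing; reporter mRNA quantified by RT-PCR, fluorescent primer extension, HpaI digestion and capillary electrophoresis. Bidirectional fit relative to DMSO.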

Experiment [5] is described as follows: ATG_Oct_MLP_CIS: Attagene CIS-FACTORIAL HepG2 Assay for human Octamer-Binding Transcription Factor (Oct) (AID 2282993). The conditions noted are these: HepG2 Attagene cis-factorial Oct reporter, mRNA; actives raise or lower the signal. In a few lines:
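Read-out: reporter mRNA via RT-PCR plus capillary electrophoresis of 6-FAM-labelled fragments. Transiently transfected HepG2, 24 h exposure, endogenous TF activity on cis elements. Gain or loss of signal fitted relative to DMSO.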

Experiment [6] deals with Cellular tumor antigen p53 (Homo sapiens) (UniProt P04637). Briefly: ATG_p53_CIS: Attagene CIS-FACTORIAL HepG2 Assay for human p53 Transcription Factor (AID 2282994). The conditions noted are these: HepG2 p53 cis-element reporter, Attagene mRNA; actives raise or lower the signal. In a few lines:
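HepG2 cells transiently transfected with cis-regulated multiple reporter transcription units, dosed 24 h. Reporter mRNA measured by RT-PCR, 6-FAM primer extension, HpaI digestion and capillary electrophoresis; bidirectional fit relative to DMSO.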

Experiment [7] is described as follows: BSK_3C_TissueFactor: BioMAP Diversity Plus: 3C Assay for Tissue Factor Biomarker Activity (AID 2282997). The conditions noted are these: BioMAP 3C HUVEC, tissue factor biomarker readout; actives raise or lower the signal. In a few lines:
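Values derive from bidirectional curve fitting against DMSO of Tissue Factor ELISA signals, taken 24 h after dosing primary human umbilical vein endothelial cells.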

Experiment [8] in a line: BSK_3C_uPAR: BioMAP Diversity Plus: 3C Assay for Urokinase-type plasminogen activator receptor (uPAR) Biomarker Activity (AID 2282998). The conditions noted are these: BioMAP 3C HUVEC, uPAR biomarker ELISA; actives raise or lower the signal. In short, it runs like this: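 HUVEC primary cells; 24 h post-dose; uPAR by ELISA; gain or loss of signal fitted bidirectionally vs DMSO baseline.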

Experiment [9] in a line: BSK_3C_VCAM1: BioMAP Diversity Plus: 3C Assay for Vascular cell adhesion molecule 1 (VCAM1) Biomarker Activity (AID 2282999). The settings on record: BioMAP 3C HUVEC, VCAM1 ELISA, cytokine-stimulated; actives raise or lower the signal. In short, it runs like this:
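Endothelial cells from human umbilical vein are treated with test chemical. At 24 h, VCAM-1 is measured by ELISA, and responses in either direction are fitted relative to DMSO.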

Experiment [10] is described as follows: ATG_NF_kB_CIS: Attagene CIS-FACTORIAL HepG2 Assay for human Nuclear Factor Kappa B (NF-kB) (AID 2282991). The conditions noted are these: HepG2 Attagene cis-factorial NF-kB reporter mRNA; actives raise or lower the signal. In a few lines: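 Endpoint from a 52-component multiplexed HepG2 reporter panel: cis-regulated transcription units transiently transfected, 24 h dosing, reporter mRNA quantified by RT-PCR and capillary electrophoresis, scored as increase or decrease against DMSO.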

Myc proto-oncogene protein (Homo sapiens), sequence (P01106 whole entry, looked up): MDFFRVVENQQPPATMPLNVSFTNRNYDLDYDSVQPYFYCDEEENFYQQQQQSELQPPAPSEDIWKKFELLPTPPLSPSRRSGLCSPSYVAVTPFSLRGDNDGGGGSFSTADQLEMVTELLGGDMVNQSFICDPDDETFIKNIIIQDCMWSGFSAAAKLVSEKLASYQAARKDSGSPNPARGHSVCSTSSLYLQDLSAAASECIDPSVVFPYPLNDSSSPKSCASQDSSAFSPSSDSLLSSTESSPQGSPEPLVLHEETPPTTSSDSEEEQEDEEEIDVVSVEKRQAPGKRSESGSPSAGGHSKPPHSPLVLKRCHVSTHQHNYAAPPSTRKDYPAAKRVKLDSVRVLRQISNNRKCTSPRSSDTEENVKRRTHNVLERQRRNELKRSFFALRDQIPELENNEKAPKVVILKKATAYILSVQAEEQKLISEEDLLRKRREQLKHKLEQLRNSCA
Nuclear respiratory factor 1 (Homo sapiens), sequence (Q16656 whole entry, looked up): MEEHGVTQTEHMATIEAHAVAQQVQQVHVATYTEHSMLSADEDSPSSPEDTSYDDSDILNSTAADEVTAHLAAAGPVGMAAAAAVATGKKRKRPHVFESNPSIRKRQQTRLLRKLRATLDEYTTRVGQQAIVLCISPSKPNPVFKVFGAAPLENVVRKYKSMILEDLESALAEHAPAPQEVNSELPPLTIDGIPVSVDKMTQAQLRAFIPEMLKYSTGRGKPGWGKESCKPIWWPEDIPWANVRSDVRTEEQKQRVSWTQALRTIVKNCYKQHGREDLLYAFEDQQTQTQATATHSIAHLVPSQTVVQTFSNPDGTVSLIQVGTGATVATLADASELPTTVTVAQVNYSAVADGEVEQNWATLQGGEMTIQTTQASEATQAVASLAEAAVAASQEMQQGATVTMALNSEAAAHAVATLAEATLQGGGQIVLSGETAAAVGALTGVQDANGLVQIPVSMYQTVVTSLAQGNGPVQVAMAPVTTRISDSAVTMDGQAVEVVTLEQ
Cellular tumor antigen p53 (Homo sapiens), sequence (P04637 whole entry, looked up): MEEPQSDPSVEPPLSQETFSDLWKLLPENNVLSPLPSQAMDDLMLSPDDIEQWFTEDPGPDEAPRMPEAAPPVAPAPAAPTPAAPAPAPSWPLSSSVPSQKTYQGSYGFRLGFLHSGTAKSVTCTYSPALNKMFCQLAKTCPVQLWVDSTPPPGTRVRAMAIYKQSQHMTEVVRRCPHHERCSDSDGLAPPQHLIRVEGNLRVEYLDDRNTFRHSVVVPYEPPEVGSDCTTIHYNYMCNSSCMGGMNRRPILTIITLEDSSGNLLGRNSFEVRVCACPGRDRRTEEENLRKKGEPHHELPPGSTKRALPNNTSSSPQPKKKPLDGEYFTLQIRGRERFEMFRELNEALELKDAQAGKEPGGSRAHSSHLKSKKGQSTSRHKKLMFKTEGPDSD

Take `COc1cc(S(=O)(=O)O)c(C)cc1N=Nc1c(O)ccc2cc(S(=O)(=O)O)ccc12`: the result in experiment [1], in experiment [2], in experiment [3], in experiment [4], in [5] and in experiment [6] was inactive. Moreover, the result in [7], in experiment [8] and in experiment [9] was inactive.
With `Cc1nc(C)nc(N2C[C@@H](C)N(c3ccnc([C@@H](C)O)n3)[C@@H](C)C2)n1`, the call in [1], in [2], in experiment [3], in experiment [10], in experiment [4] and in experiment [5] was inactive. Besides, the call in [6], in [7] and in experiment [9] was inactive. For the same molecule, the AC50 in [8] is 12.9 µM (active).
`Cc1cc(NC(=O)C(=O)O)cc(C)c1Oc1ccc(O)c2c1CCC2`: the call in [1], in [2], in experiment [3], in experiment [4], in experiment [5] and in [6] was inactive. The result in [7], in experiment [8] and in [9] was inactive.
Regarding `CCCc1cc(=O)[nH]c(=S)[nH]1`, the call in experiment [1], in experiment [2], in experiment [3], in experiment [4], in experiment [5] and in experiment [6] was inactive. The result in [7], in experiment [8] and in experiment [9] was inactive.
Regarding `NS(=O)(=O)c1cc2c(cc1Cl)NCNS2(=O)=O`, the molecule was classed as inactive in experiment [1], in experiment [2], in experiment [3], in [4], in [5] and in [6]. In addition, the result in [7], in [8] and in experiment [9] was inactive.
As to `CCCCCCCCCCC`, the outcome in experiment [1], in [2], in experiment [3], in [10], in [4] and in experiment [5] was inactive. Besides, the molecule was called inactive in experiment [6], in experiment [7], in [8] and in experiment [9].
Regarding `CCCCCCCCCCCCCO`, the call in experiment [1], in [2], in experiment [3], in experiment [5] and in experiment [6] was inactive. The AC50 in [4] is 57.4 µM (active); in experiment [7], 33.1 µM (active); in experiment [8], 33.7 µM (active); in [9] it was 35.6 µM (active).
Take `Oc1ccc2ccccc2c1N=Nc1ccccc1`: the molecule was classed as inactive in experiment [1], in experiment [2], in experiment [3], in experiment [10], in experiment [5] and in [6]. In addition, the outcome in experiment [8] and in experiment [9] was inactive. The results for the AC50 in [4] and in [7] were 1.42 µM (active) and 6 µM (active), respectively.
On to `COc1ccc2c(c1)c(CC(=O)O)c(C)n2C(=O)c1ccc(Cl)cc1`, for which the molecule was called inactive in [1], in experiment [2], in [3], in experiment [4], in experiment [5] and in [6]. Further, the result in experiment [7], in [8] and in experiment [9] was inactive.
For the molecule `CCOc1ccc2c(c1)C(C)=CC(C)(C)N2`, the AC50 was 133 µM (active) in [1], 166 µM (active) in [2], 27.1 µM (active) in experiment [4] and 142 µM (active) in [5]. Further, the molecule was classed as inactive in [3], in [6], in experiment [7], in experiment [8] and in experiment [9].
For `NCCO`, the call in experiment [1], in experiment [2], in experiment [3], in experiment [4], in experiment [5] and in [6] was inactive. Further, the outcome in [7], in [8] and in experiment [9] was inactive.
For the molecule `Cc1ccc(Cl)cc1`, the call in experiment [1], in experiment [2], in [3], in [4], in [5] and in [6] was inactive. The outcome in experiment [7], in [8] and in experiment [9] was inactive.
For `COc1ccc(S(=O)(=O)N2C(=O)[C@@](c3ccccc3OC)(N3C[C@H](O)C[C@H]3C(=O)N(C)C)c3cc(Cl)ccc32)c(OC)c1`, the call in [1], in experiment [2], in experiment [3], in experiment [4] and in experiment [7] was inactive. The AC50 was 38 µM (active) in [5], 49.7 µM (active) in experiment [6], 20 µM (active) in experiment [8] and 28.8 µM (active) in experiment [9].
For the molecule `O=c1[nH]cc(F)c(=O)[nH]1`, the molecule was classed as inactive in experiment [1], in [2], in experiment [3], in experiment [4], in experiment [5] and in experiment [7]. The outcome in [8] and in experiment [9] was inactive. Moreover, the AC50 in experiment [6] is 11.5 µM (active).
Regarding `Cc1ccccc1Cl`, the call in experiment [1], in [2], in experiment [3], in experiment [4], in [5] and in experiment [6] was inactive. The result in experiment [7], in experiment [8] and in experiment [9] was inactive.
For the molecule `CC(=O)OC/C=C(\C)CCC=C(C)C`, the outcome in [1], in [2], in [3], in experiment [4], in experiment [5] and in experiment [6] was inactive. For the same molecule, the result in experiment [7], in experiment [8] and in experiment [9] was inactive.
For the molecule `CCCCc1ccc2c(n1)[C@@H](c1ccc(OC)cc1C[C@H](C)C(=O)O)[C@H](C(=O)O)[C@H]2c1ccc2c(c1)OCO2`, the outcome in [1], in [2], in experiment [3], in experiment [4], in experiment [5] and in experiment [6] was inactive. Also, the result in [7], in [8] and in experiment [9] was inactive.
With `C=CCc1ccc(O)c(OC)c1`, the call in experiment [1], in [2], in experiment [3], in [5], in [6] and in [7] was inactive. For the same molecule, the result in experiment [8] and in experiment [9] was inactive. For the same molecule, in experiment [4], the concentration at half-maximal activity (AC50) is 27 µM (active).
As to `CC(=O)OCCOCCOCCOC(C)=O`, the molecule was classed as inactive in [1], in experiment [2], in experiment [3], in experiment [4], in [5] and in [6]. In addition, the result in experiment [7], in experiment [8] and in experiment [9] was inactive.
For the molecule `O=C(N[C@@H](Cc1ccccc1)[C@@H](O)C(=O)N1C[C@@H](O)[C@@H](O)C1)c1cc2cc(Cl)ccc2[nH]1`, the call in [1], in experiment [2], in experiment [3], in experiment [10], in [5] and in [6] was inactive. For the same molecule, the result in experiment [7], in [8] and in experiment [9] was inactive. In experiment [4], the AC50 was 91.9 µM (active).
In the case of `Cc1c(C(=O)O)c(O)cc2c1C(=O)c1c(O)c([C@@H]3O[C@H](CO)[C@@H](O)[C@H](O)[C@H]3O)c(O)c(O)c1C2=O`, the result in [1], in experiment [2], in experiment [3], in [4], in experiment [5] and in experiment [6] was inactive. In addition, the outcome in experiment [7], in [8] and in experiment [9] was inactive.
Take `CCCCCCCCCCCCCCCC`: the molecule was classed as inactive in [1], in experiment [2], in [3], in experiment [4], in experiment [5] and in experiment [6]. The result in experiment [7], in [8] and in experiment [9] was inactive.
For the molecule `CC(=O)C(C)=CC1C(C)=CCCC1(C)C` (stereo unspecified), the molecule was called inactive in experiment [1], in experiment [2], in experiment [3], in experiment [4], in experiment [5] and in experiment [6]. The result in experiment [7], in experiment [8] and in experiment [9] was inactive.
